Measured values from PubChem BioAssay.
Active and inactive are the calls of the source.

Experiments:
[1] = optical density shifts of acrAB sulA E. coli – strain DRC41, OD650, 48 h, E. coli filamentation inducer project, primary screen (AID 1152); details: higher = more signal, called active from +8 up or from −8 down;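 note: E. coli MC1000 strain DRC41 lacking acrAB efflux pump and sulA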
[2] = probe aLefty1 binding on compound microarray – biochemical, small-molecule microarray, 635/667 nm fluorescence, primary screen (AID 1153); details: higher = more signal;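 note: score merges spot fluorescence with signal-to-noise ratio from the scanned slide images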
[3] = plasmodial surface anion channel blockers, osmotic lysis – cell-based, P. falciparum Indochina, OD700, 1 h, primary screen (AID 1154); details: P. falciparum Indochina infected RBC osmotic lysis, higher = more signal, called active from +8 up or from −8 down
[4] = plasmodial surface anion channel blockers, osmotic lysis – cell-based, P. falciparum Indochina, OD700, 2 h, primary screen (AID 1155);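 note: lysis reports solute entry through the parasite surface anion channel PSAC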; details: P. falciparum Indochina infected erythrocytes, higher = more signal, called active from +8 up or from −8 down
[5] = changes in parasitized red cell lysis, either direction – P. falciparum Indochina, OD700, 3 h, PSAC antagonist project, primary screen (AID 1156); details: P. falciparum-infected erythrocytes, osmotic lysis, higher = more signal, called active from +8 up or from −8 down
[6] = plasmodial surface anion channel blockers, osmotic lysis – cell-based, P. falciparum Indochina, OD700, 18 h, primary screen (AID 1157); details: P. falciparum Indochina infected erythrocytes, osmotic lysis OD700, 18 h; higher = more signal, called active from +8 up or from −8 down
[7] = S6 kinase pathway phospho-S6 level changes – cell-based, A549, cytoblot, luminescence, serum-stimulated, primary screen (AID 1158); details: 5 h, higher = more signal;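 note: serum-stimulated A549 lung adenocarcinoma cells; signal is phosphorylated S6 detected by cytoblot immunostaining with HRP secondary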
[8] = molecular target: NADPH oxidase 2 (Homo sapiens) (UniProt P04839); experiment: compounds shifting NOX2 Amplex Red fluorescence – cell-based, HEK293-NOX2, PMA-stimulated, NOX inhibitor project, primary screen (AID 1159); details: 45 min, higher = more signal, called active from +8 up or from −8 down; note: test concentration not given here
[9] = molecular target: NADPH oxidase 4 (Homo sapiens) (UniProt Q9NPH5); experiment: compounds shifting NOX4 Amplex Red fluorescence – cell-based, HEK293-NOX4, tetracycline-induced, NOX inhibitor project, primary screen (AID 1160); details: HEK293-NOX4, Amplex Red H2O2 fluorescence, 45 min; higher = more signal, called active from +8 up or from −8 down
[10] = molecular target: NADPH oxidase 5 (Homo sapiens) (UniProt Q96PH1); experiment: compounds shifting NOX5 Amplex Red fluorescence – cell-based, HEK293-NOX5, NOX inhibitor project, primary screen (AID 1161); details: HEK293-NOX5, ionomycin, 45 min, higher = more signal
NADPH oxidase 5 (Homo sapiens), sequence (Q96PH1 whole entry, looked up): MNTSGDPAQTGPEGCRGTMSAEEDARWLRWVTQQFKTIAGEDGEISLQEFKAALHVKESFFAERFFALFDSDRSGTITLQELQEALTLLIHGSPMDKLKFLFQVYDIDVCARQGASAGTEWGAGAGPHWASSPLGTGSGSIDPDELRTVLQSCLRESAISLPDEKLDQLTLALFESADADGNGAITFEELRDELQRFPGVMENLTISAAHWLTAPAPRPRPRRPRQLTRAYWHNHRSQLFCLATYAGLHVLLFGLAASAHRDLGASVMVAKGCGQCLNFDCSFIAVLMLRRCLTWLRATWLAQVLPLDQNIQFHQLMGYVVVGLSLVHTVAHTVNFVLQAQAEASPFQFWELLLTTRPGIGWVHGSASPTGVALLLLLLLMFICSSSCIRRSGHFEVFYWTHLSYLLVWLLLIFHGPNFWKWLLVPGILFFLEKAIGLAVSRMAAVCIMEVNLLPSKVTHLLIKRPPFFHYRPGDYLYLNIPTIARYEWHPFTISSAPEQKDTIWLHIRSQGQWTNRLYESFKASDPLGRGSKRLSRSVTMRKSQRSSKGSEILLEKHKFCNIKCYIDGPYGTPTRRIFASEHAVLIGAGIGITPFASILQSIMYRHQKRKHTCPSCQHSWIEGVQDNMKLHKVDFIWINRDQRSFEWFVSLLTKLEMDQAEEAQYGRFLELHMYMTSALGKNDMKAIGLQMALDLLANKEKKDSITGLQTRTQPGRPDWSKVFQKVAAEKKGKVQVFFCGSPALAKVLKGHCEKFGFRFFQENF

NADPH oxidase 4 (Homo sapiens), sequence (Q9NPH5 whole entry, looked up): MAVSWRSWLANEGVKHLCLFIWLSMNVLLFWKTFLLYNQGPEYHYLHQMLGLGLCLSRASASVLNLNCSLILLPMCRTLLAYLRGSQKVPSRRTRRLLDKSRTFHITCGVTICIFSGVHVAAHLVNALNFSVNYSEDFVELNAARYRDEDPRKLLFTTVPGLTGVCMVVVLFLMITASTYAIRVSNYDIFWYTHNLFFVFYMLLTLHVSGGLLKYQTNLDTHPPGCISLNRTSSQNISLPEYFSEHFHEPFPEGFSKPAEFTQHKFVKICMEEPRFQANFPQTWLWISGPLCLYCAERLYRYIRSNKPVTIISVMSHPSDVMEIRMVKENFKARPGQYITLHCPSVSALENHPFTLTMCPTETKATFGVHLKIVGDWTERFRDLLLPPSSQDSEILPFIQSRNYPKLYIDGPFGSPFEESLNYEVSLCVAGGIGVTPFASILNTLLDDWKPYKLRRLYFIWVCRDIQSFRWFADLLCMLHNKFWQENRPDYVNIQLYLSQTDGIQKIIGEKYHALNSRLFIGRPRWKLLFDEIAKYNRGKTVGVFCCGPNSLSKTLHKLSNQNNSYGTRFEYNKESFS
NADPH oxidase 2 (Homo sapiens), sequence (P04839 whole entry, looked up): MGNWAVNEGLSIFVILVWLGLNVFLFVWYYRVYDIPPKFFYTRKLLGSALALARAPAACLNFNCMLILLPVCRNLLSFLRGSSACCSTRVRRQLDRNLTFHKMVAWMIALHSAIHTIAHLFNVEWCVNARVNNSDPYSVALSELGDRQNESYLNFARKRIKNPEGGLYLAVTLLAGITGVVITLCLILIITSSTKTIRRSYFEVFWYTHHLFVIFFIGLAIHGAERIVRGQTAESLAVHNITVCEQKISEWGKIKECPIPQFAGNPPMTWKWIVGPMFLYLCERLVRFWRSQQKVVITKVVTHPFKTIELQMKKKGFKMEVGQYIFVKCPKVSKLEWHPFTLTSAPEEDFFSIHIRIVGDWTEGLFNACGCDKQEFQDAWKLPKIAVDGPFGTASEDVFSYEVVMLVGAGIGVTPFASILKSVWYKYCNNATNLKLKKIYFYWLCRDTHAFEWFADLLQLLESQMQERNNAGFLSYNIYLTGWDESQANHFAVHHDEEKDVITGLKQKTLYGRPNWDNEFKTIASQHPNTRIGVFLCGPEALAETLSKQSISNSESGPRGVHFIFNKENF

SMILES | z-score [1] | composite z-score [2] | z-score [3] | z-score [4] | z-score [5] | z-score [6] | z-score [7] | z-score [8] | z-score [9] | z-score [10]
CCN1C(=O)[C@H]2[C@H]3[C@H](O)C=CC(=O)[C@@H]3CC[C@H]2C1=O | -0.474 (inactive) | -0.265 | -0.441 (inactive) | -0.343 (inactive) | -0.795 (inactive) | -0.21 (inactive) | 0.176 | 0.0244 (inactive) | -0.0152 (inactive) | -0.204
CC(C)[C@H](NC(=O)OC(C)(C)C)[C@@H](O)CC(=O)OC(C)(C)C | -0.703 (inactive) | -0.0197 | 0.775 (inactive) | 0.269 (inactive) | 0.835 (inactive) | 0.128 (inactive) | 0.242 | 1.33 (inactive) | -1.02 (inactive) | 1.04
CC(CCN1CCc2nc(-c3ccccc3)c(-c3ccccc3)cc2C1)=NOC[C@@H](C)[C@H](OCc1ccccc1)C(C)C | -0.268 (inactive) | -0.0464 | 1.43 (inactive) | 1.03 (inactive) | 1.21 (inactive) | 0.637 (inactive) | 0.116 | 0.837 (inactive) | -1.74 (inactive) | -0.578
NC(=O)NCC#Cc1ccc2c(c1)[C@]1(C(=O)N2)[C@H](c2ccc(O)cc2)N2[C@H](c3ccccc3)[C@H](c3ccccc3)OC(=O)[C@H]2[C@@H]1C(=O)N1CCCCCCC1 | -0.403 (inactive) | 2.04 | 0.578 (inactive) | -0.175 (inactive) | 0.35 (inactive) | 0.197 (inactive) | 0.0459 | 1.71 (inactive) | 0.802 (inactive) | 1.2
CCCNC(=O)[C@@H]1c2ccccc2C(=O)N(Cc2ccccc2Cl)[C@H]1c1ccc(CO)cc1 | 2.47 (inactive) | 0.227 | 1.8 (inactive) | 0.0323 (inactive) | 0.621 (inactive) | -0.505 (inactive) | 0.335 | -0.988 (inactive) | 0.601 (inactive) | -0.33
Cc1cc(C)c(-c2cc([C@H](C)ON=C3[C@H]4CCn5c(=O)n(-c6ccccc6)c(=O)n5[C@H]4[C@H](O)[C@@H]4O[C@H]34)on2)c(C)c1 | -0.0555 (inactive) | 0.218 | 1.43 (inactive) | 0.322 (inactive) | 0.347 (inactive) | 0.391 (inactive) | -0.914 | 0.0599 (inactive) | 0.68 (inactive) | -0.114
CC(=O)OC[C@H]1O[C@H](C#CCCCc2ccccc2)C=C[C@@H]1OC(C)=O | -0.802 (inactive) | -0.0536 | 3.35 (inactive) | 0.23 (inactive) | -0.213 (inactive) | 0.148 (inactive) | -0.0744 | -1.19 (inactive) | 0.903 (inactive) | 0.839
CC(=O)OC[C@H]1O[C@@H](ON=C(C)CCN2CCc3nc(-c4ccccc4)c(-c4ccccc4)cc3C2)[C@H](OC(C)=O)[C@@H](OC(C)=O)[C@@H]1OC(C)=O | -1.59 (inactive) | 0.0355 | 1.12 (inactive) | 0.327 (inactive) | 0.993 (inactive) | 0.465 (inactive) | -0.225 | -1.13 (inactive) | 0.55 (inactive) | -3.13
O=C1NC(=O)C2C1C=CC(C(O)Cc1ccccc1)N2Nc1ccccn1 (stereo not given) | 0.79 (inactive) | 0.165 | 0.541 (inactive) | -0.67 (inactive) | -0.255 (inactive) | -0.422 (inactive) | 0.91 | -1.58 (inactive) | -2.54 (inactive) | -1.8
COC(=O)C1=CCC(c2cccc(Cl)c2)O1 (stereo not given) | -0.367 (inactive) | -0.0111 | 11.4 (active) | -0.39 (inactive) | 0.784 (inactive) | -0.963 (inactive) | 0.61 | -3.94 (inactive) | -1.6 (inactive) | -4.15
